# Assay outcomes as filed in PubChem.
# Most compounds without a hit are left out; they make up all but 3.2% or so of the library.
# ERAP1 inh – ERAP1 (human) enzyme inhibition; Q9NZ08; recombinant ERAP1, Leu-AMC fluorescence, 60 min; inhibition, % at 10.7 µM; 340,000 compounds, 0.15% hits; AID 652197;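 active means mean replicate inhibition of at least 30%, or all replicates individually reaching that 30% level; inactive means mean below 30% and not every replicate reaching it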;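 further: 0% = neutral control wells and 100% = L-leucinethiol positive control wells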
# Target sequence (Q9NZ08 whole entry, looked up): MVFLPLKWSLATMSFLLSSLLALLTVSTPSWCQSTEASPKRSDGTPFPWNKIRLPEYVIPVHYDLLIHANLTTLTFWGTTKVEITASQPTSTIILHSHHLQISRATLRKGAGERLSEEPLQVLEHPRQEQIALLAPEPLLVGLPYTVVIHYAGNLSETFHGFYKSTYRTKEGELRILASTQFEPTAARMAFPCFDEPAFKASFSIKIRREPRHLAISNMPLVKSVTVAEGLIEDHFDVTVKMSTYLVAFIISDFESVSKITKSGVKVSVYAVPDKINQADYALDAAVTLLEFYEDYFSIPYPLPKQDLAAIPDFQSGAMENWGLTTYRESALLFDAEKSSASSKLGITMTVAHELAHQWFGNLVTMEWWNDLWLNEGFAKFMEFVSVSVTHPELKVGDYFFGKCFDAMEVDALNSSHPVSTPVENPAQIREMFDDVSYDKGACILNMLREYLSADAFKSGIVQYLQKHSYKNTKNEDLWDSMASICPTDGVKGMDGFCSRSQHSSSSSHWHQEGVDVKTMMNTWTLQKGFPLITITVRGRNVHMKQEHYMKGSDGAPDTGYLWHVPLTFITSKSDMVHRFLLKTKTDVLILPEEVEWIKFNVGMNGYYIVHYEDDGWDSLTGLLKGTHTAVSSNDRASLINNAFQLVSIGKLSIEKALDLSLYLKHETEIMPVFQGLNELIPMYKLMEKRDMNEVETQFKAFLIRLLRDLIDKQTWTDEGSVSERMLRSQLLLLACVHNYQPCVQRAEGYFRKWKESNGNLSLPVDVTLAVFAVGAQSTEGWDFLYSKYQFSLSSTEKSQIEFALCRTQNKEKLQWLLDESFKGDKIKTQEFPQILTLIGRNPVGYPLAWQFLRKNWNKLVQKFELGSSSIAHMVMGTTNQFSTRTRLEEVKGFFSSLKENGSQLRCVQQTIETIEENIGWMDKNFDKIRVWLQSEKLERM
# Ecoli rRNA inh – selective bacterial rRNA inhibition in E. coli; E. coli WT GFP vs humanized-ribosome RFP mutants, fluorescence, 24 h; active compounds read low; DMSO median 0, no signal -100; GFP signal change (wild-type ribosome), % (no concentration beside the values); 350,000 compounds, 1.6% hits;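 active means significant combined selectivity score with lowered wild-type GFP, culture density cut under 30%, mutant RFP and density less affected; inactive means any of these conditions unmet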
# GSIS activator – primary screen for activators of insulin secretion dependent on glucose, INS-1E cells, GLuc reporter luminescence. AID 743287. 370,000 compounds, 0.61% hits. activation, % at 16.6 µM. INS-1E GLuc reporter insulin secretion, 2-3 h;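 active means lowest replicate activation of at least 40%, so every replicate reaches that level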;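 further: 0% = median of neutral control wells and 100% = median of IBMX positive control wells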
# PGC1a acetyl inh – modulators of PGC1a acetylation; 350,000 compounds, 0.17% hits; U2OS PGC1a acetylation, AlphaScreen anti-acetyl-lysine; with virally co-expressed GCN5 acetyltransferase; inhibition, % at 15.6 µM;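 active means every replicate shows inhibition of at least 40%; inconclusive means mean inhibition at least 40% but some replicate below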;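 further: 0% = neutral control wells and 100% = positive control wells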
# CaV13 ICDI inh – Primary screen for inhibitors of IQ motif and Ca2+-dependent inactivation inhibitor domain binding in CACNA1D, Förster resonance energy transfer in living cells, …; 340,000 compounds, 0.098% hits; inhibition, % at 12.3 µM; HEK cells, CFP/YFP FRET ICDI-IQ, plate reader, 10 min; percent FRET-ratio fall versus neutral wells; AID 743397;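 active means mean replicate inhibition of at least 30% and at least 1% of replicates passing that level; inconclusive means only one of the two criteria is met; inactive means neither criterion is met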;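 further: 0% = median of the neutral control wells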
# DENV2 CPE rescue – protects cells from dengue virus 2 cytopathic effect; DENV2-infected cells, cytopathic effect rescue, plate reader; CPE inhibition, % at 9.99 µM; 350,000 compounds, 1.7% hits; AID 651640; in the data active means CPE inhibition above about 20%, passing the limit was not always enough; inconclusive means no clear call, values can overlap the other calls; tested in BHK-21 cells;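 further: 0% = median of neutral control wells and 100% = median of positive control wells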
# Starred values were filed as active, the others as inactive; u = inconclusive; x = no result shown.
SMILES,ERAP1 inh,Ecoli rRNA inh,GSIS activator,PGC1a acetyl inh,CaV13 ICDI inh,DENV2 CPE rescue
COc1ccc(S(=O)(=O)N(C)C[C@H]2Oc3c(NC(=O)Nc4ccc(C(F)(F)F)cc4)cccc3C(=O)N([C@H](C)CO)C[C@@H]2C)cc1,-1.6,-5.0,-15.8,-3.0,x,20.8*
O=C(Cc1cccnc1)N[C@H]1CC[C@@H](CCn2cc(Cc3ccccc3)nn2)O[C@H]1CO,0.7,-0.5,-0.1,3.1,x,88.5*
Cc1noc(C)c1NC(=O)N(C)C[C@H]1Oc2c(NC(=O)Nc3ccc4c(c3)OCO4)cccc2C(=O)N([C@H](C)CO)C[C@H]1C,-1.3,3.3,-1.6,11.6,x,23.8*
O=C(c1cc(C2CC2)nn1-c1ccccc1)N1CCN(Cc2ccc(Cl)cc2)CC1,-2.1,-45.4,-38.0,-2.4,-2.8,-0.1
CC[n+]1c(/C=C/c2ccc(OC(C)=O)c(OC)c2)ccc2ccccc21,10.7,-13.8*,25.9,10.0,-19.9,0.3
C[C@@H]1CN([C@H](C)CO)C(=O)Cc2cc(NS(=O)(=O)c3cn(C)cn3)ccc2O[C@@H]1CN(C)Cc1ccccc1,-0.7,3.0,6.1,x,x,-4.7
CSc1ncccc1C(=O)NCCc1ccccc1F,-2.5,5.2,72.7*,-6.1,-18.4,1.9
CCOC(=O)/C=c1\sc2n(c1=O)CCN=2,x,x,47.6*,5.1,-4.6,x
O=S(=O)(c1ccc(F)cc1)N1CC[C@@H]2[C@H](CO)Nc3ccc(Br)cc3[C@@H]21,x,-16.9,-10.7,9.3,x,x
CCC(=O)N[C@@H]1C=C[C@H](CC(=O)OC)O[C@@H]1CO,2.3,1.0,2.7,-5.4,x,-1.0
Nn1c(-c2ccccc2)cc(-c2ccccc2)cc1=O,-2.1,7.6,67.3*,-2.6,-5.0,3.8
Fc1ccc(Nc2nc(NCc3ccco3)c3ccccc3n2)cc1,-15.4,-41.0*,-2.9,x,-4.7,-16.0
c1ccc(Nc2cccc3c(Nc4ccccc4)cccc23)cc1,x,11.8,1.5,1.7,-3.1,x
C[C@@H]1CN([C@@H](C)CO)C(=O)c2cc(NC(=O)C3CCCCC3)ccc2O[C@@H](C)CCCCO[C@H]1CN(C)Cc1ccccc1,0.7,0.0,-6.0,-6.0,x,-2.6
CCOc1ccc(C(=O)OCC(=O)NC2CCCC2)cc1OCC,0.1,1.6,41.2*,1.4,-13.5,1.3
CCC(=O)Nc1ccc2c(c1)OC[C@@H](C)N(CCC(F)(F)F)C[C@H](C)[C@H](OC)CN(C)C2=O,-0.3,-3.8,-11.5,x,x,-1.1
COc1ccc(CNC(=O)CNC(c2ccccc2)c2ccccc2)cc1OC,-3.3,-28.0*,-6.6,x,-7.3,4.1
O=c1[nH]nc(-c2ccc(NCCCO)c([N+](=O)[O-])c2)c2ccccc12,2.1,-1.6,36.0,59.3*,-19.3,1.0
COc1ccc(Br)cc1C(=O)Nc1cccc(NC(=O)c2ccco2)c1,x,x,x,10.1,-5.6,x
N/C(Cc1ccc(Cl)cc1Cl)=N\OC(=O)c1ccc(Br)o1,1.4,-22.3*,0.7,-16.5,-3.0,0.7
CCCN(C)C[C@H]1Oc2ncc(C#Cc3ccc(OC)cc3)cc2C(=O)N([C@H](C)CO)C[C@H]1C,2.6,5.2,-0.9,-3.1,x,u
Cc1cc2ccccn2c1C(=O)c1cc([N+](=O)[O-])cc([N+](=O)[O-])c1,-1.9,14.4,-3.4,8.8,-4.4,x
CO[C@@H]1CN(C)C(=O)c2ccc(NS(=O)(=O)c3ccc(Oc4ccccc4)cc3)cc2OC[C@H](C)NC[C@H]1C,5.5,1.1,3.9,-12.1,x,-5.3
CCOC(=O)C1CCCN(Cc2ccc(-c3ccccc3)cc2)C1 (stereo not drawn),3.0,-25.4*,-0.9,x,-3.2,2.7
Cc1cc(C(=O)Nc2cccc3c2O[C@H](CN(C)C)[C@@H](C)CN([C@H](C)CO)C3=O)n(C)n1,-1.5,-3.1,12.4,-5.5,x,-5.1
Cc1cc(C(=O)Nc2cccc3c2O[C@H](CN(C)C)[C@H](C)CN([C@@H](C)CO)C3=O)n(C)n1,1.5,2.7,5.2,5.3,x,28.5*
